High-throughput results as filed in PubChem.
Sampled rows, rich in hits. Any-hit rate of the full collection: about 19%.
IL1B secr inh = inflammasome signaling inhibition, IL-1 beta readout. THP-1 LPS/ATP IL-1B secretion, AlphaLISA, 16 h; hits give low values. activity change, % at 57.5 µM. 360,000 compounds, 4.7% hits. AID 743279; in the data active = activity change below about -50%; inconclusive = mostly about -30% to -49%
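Secreted IL-1B measured by AlphaLISA bead assay after 16 h compound exposure of THP-1 cells; compounds (final up to 57.5 uM) added 1 h before LPS (250 ng/mL) and ATP (1.25 mM) stimulation; lower signal means less secretion.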
HT1080 IDH1KD tx = toxicity to HT-1080 IDH1 knockdown cells (counter line); 360,000 compounds, 2% hits; HT-1080 IDH1 knockdown viability, ATP luminescence, 48 h; Potency, µM (titrated, usually from 46.1 µM), hits mostly cytotoxic
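In this qHTS, HT-1080 cells depleted of IDH1 are exposed for 48 h at 37 °C to compound titrations. Toxicity is scored from CellTiter-Glo luminescence, with DMSO as full viability and medium alone as none.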
DT40 TDP1 no CPT = qHTS for Inhibitors of human tyrosyl-DNA phosphodiesterase 1 (TDP1): qHTS in cells in absence of CPT. 420,000 compounds, 15% hits. DT40 Tdp1-/- hTDP1 cells, no CPT, ATP luminescence, 48 h. Potency, µM (series often up to 46.2 µM), usual class: inhibitors; also: nearly all actives have a fitted effect of over 55% in size
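Growth kinetics read by CellTiter-Glo luminescence after ≥48 hr at 37 °C. Cells: DT40 Tdp1-/- stably carrying human TDP1, 400 per well, compound exposure in the absence of CPT (DMSO vehicle).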
TDP1 cell CPT = DT40-hTDP1 cell growth loss with CPT; Potency, µM (series often up to 46.2 µM), usual class: inhibitors; 420,000 compounds, 12% hits; AID 686979; chicken DT40 Tdp1-/-;hTDP1 cells + 20 nM CPT, ATP luminescence, 48 h; also: nearly all actives have a fitted effect of over 55% in size
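Cell growth measured by CellTiter-Glo luminescence after a minimum 48 h, 37 C compound exposure with 20 nM CPT in Tdp1-knockout DT40 cells stably expressing hTDP1, seeded 400/well; qHTS titration format.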
HT1080NT lethal = kills 2HG-producing HT-1080-NT fibrosarcoma cells; 360,000 compounds, 1.6% hits; HT-1080-NT fibrosarcoma viability, CellTiter-Glo ATP luminescence, 48 h; Potency, µM (doses to about 46.1 µM), most hits filed as cytotoxic; AID 686970;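 also: NT is the 2HG producing partner of a matched IDH1 knockdown line; nearly all actives have a fitted effect of over 55% in size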
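Viability by CellTiter-Glo luminescence after 48 h compound exposure at 37C of HT-1080-NT cells (750/well, RPMI, 5% FBS). % activity scaled between DMSO wells and medium-only wells, then curve-fitted and categorized by curve class.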
A number is an active result; . = inactive; ? = inconclusive; / = not tested or not shown. Unless noted, calls follow the shape of the dose curve; as a rule, active = well fitted curve in the direction sought with a large enough effect; inconclusive = small, poorly fitted or top-dose-only effect, or another doubt; inactive = no such curve, though single readings can be large; an effect the other way counts as inactive or inconclusive.

SMILES	IL1B secr inh	HT1080 IDH1KD tx	DT40 TDP1 no CPT	TDP1 cell CPT	HT1080NT lethal
CCCCN(C)C(=O)C1CCN(c2ccc(S(=O)(=O)N3CCOCC3)cc2[N+](=O)[O-])CC1	.	.	?	?	.
CC(=O)c1c(O)cc(O)c(C(C)=O)c1O	.	18µM	?	21µM	13µM
Cc1cccc(C)c1NC(=O)CSc1nc2[nH]c(=O)cc(O)c2s1	.	.	.	.	.
Cc1cc(C)c(C#N)c(SCCS(=O)(=O)c2ccc(Cl)cc2)n1	-76	.	?	?	.
COc1ccc(C(=O)NC2CC(C)(C)NC(C)(C)C2)cc1S(=O)(=O)N1CCOCC1	.	.	.	.	.
O=C(NC1CCCCCC1)c1cc(S(=O)(=O)N2CCOCC2)ccc1F	.	.	.	.	.
O=C1[C@@H](Oc2ccccc2)[C@@H](c2cnc3ccccc3c2)N1c1ccccc1	.	20.6µM	14.6µM	20.6µM	?
O=C1Nc2ccccc2N(C(=O)c2ccc3ccccc3c2)C1c1nc2ccccc2[nH]1 (stereo unspecified)	.	?	21µM	10µM	?
Cc1ccc(-n2ncc3c(=O)n(CC(=O)NCc4ccco4)cnc32)cc1C	.	?	6.5µM	10µM	?
CC[C@@H](C)C(NC(=O)OC(C)(C)C)c1cn([C@@H](CCC(=O)OC(C)(C)C)C(=O)N2CCN(C(=O)OC(C)(C)C)CC2)nn1 (stereo partly specified)	?	.	15µM	?	.
COc1ccc(NC(=O)c2c(-c3c(Cl)cccc3Cl)noc2C)c(OC)c1	?	.	?	?	.
CCc1cccc(C)c1NC(=O)Cn1ccn(Cc2ccc(Cl)cc2)c(=O)c1=O	/	/	.	.	/
N#Cc1ccc(OCC(=O)N/N=C2/CC(c3ccccc3)Oc3ccccc32)cc1 (stereo unspecified)	.	.	?	?	.
O=C(CCC1CCCN(C(=O)C2=CCCC2)C1)N1CCN(c2ccccn2)CC1 (stereo unspecified)	.	.	23.1µM	.	.
CCOC(=O)c1c(NC(=O)c2ccc(OC)cc2)sc2c1CCCCC2	/	/	.	.	/
O=C(c1ccc(F)cc1F)N1CCN(c2ccccn2)CC1	.	.	.	.	.
Fc1cccc(/C=N/Nc2nc3ccccc3[nH]2)c1	-91	?	?	?	?
CC(C)C(=O)N1CCC2(CC1)Oc1ccc(Cl)cc1C(=O)C21CC(c2ccc(Cl)cc2)=NO1 (stereo unspecified)	.	.	.	?	.
Cc1ccc(CNC(=O)Cn2cc(S(=O)(=O)Cc3ccccc3F)c3ccccc32)cc1	/	/	?	15µM	/
COc1ccccc1CCn1c(=O)cnc2cncnc21	/	/	5.8µM	4.6µM	/
Cc1cccc(NC(=O)N(Cc2cc3cc(C)ccc3[nH]c2=O)CC2COCCO2)c1 (stereo unspecified)	-73	.	23µM	?	.
COC(=O)C(NC(=O)c1ccccc1Cl)(Nc1ncc(S(=O)(=O)c2ccc([N+](=O)[O-])cc2)s1)C(F)(F)F (stereo unspecified)	?	.	?	?	.
Fc1ccc(-n2c(Cn3nnc4ccccc43)n[nH]c2=S)cc1	.	.	.	.	.
CN(C)CCn1cnc2c1c(=O)n(C)c(=O)n2C	.	.	.	.	.
Clc1ccc(Cn2ccc3ccccc32)cn1	.	.	.	.	?
SMILES	IL1B secr inh	HT1080 IDH1KD tx	DT40 TDP1 no CPT	TDP1 cell CPT	HT1080NT lethal
CC1(C)CC(C(CCN(Cc2ccccc2)C(=O)c2ccco2)c2ccc(F)cc2)CCO1 (stereo unspecified)	-52	?	?	?	?
CN(CCCNC(=O)c1cc2c(Cl)nc3ccccc3c2s1)Cc1ccccc1	-82	16µM	21µM	15µM	16µM
O=C(CCl)N1c2ccccc2Oc2ccc3ccccc3c21	?	16.4µM	1.46µM	5.17µM	?
CCCCN(C)CCCNC(=O)c1cc(Nc2ccc(OC)c(OC)c2)nc2ccccc12	?	.	?	?	.
CCN1CCN(C(=S)Nc2ccc3nc(N4CCN(CC)CC4)cc(C)c3c2)CC1	?	?	?	.	.
CCn1c2ccccc2c2nc3cc(OC)c(OC)cc3nc21	-52	?	13µM	13µM	?
CCCC(=O)N1CCC1(C)C(=O)Nc1ccc2nc(C)ccc2c1 (stereo unspecified)	.	.	.	.	?
CCc1nnc(NC(=O)CC23CC4CC(CC(Br)(C4)C2)C3)s1	.	.	.	.	.
O=S(Cc1cc(Sc2ccccc2)nc(-c2ccccc2)n1)c1ccccc1 (stereo unspecified)	.	?	16µM	?	?
COc1cc2nc(N3CCOCC3)nc(NC3CC3)c2cc1OC	/	.	13µM	13µM	.
CCCCn1cc2c(c1-c1ccccc1Br)c(=O)n(C)c(=O)n2C	/	/	16.4µM	23.1µM	/
CC(C)c1ccccc1NC(=O)Nc1ccc2c(c1)OCO2	.	.	.	16µM	.
CC(C)(C)OC(=O)N1CCC(c2c(C(=O)NCCN3CCOCC3)cnn2-c2ccccc2)CC1	/	/	5.8µM	5.8µM	/
COc1ccc2c(c1)OC[C@H]1[C@H]2N2C(=O)CN(Cc3ccc(Cl)cc3)C(=O)[C@@]2(C)[C@H]1c1ccccc1	?	.	?	8.2µM	.
Cc1cc(C(=O)N2CCN(c3ccccc3O)CC2)c(C)o1	.	.	.	.	.
COc1ccccc1CNC(=O)C1CCN(Cc2cc3ccccc3n2Cc2cccc(C)c2)CC1	/	/	18µM	13µM	/
Cc1cc(Cl)ccc1C(=O)C1CCCN(C(=O)c2cnsn2)C1 (stereo unspecified)	.	.	?	?	.
Cc1cc(C)cc(C(=O)Nc2cccc(NC(=O)c3ccco3)c2)c1	.	.	?	?	.
Cc1ccccc1CNC(=O)Cn1ncn2nc(-c3cccs3)cc2c1=O	/	/	?	.	/
